Most compounds without a hit are left out; they make up all but 1.3% or so of the library.
B2AR ag – human beta-2 adrenergic receptor agonism by FAP; P07550; Am2.2-beta2AR cells, FAP receptor internalization, flow cytometry; response, % (concentration not given with the values); actives 0.43% (n = 340,000);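 active = response above a set limit, near 3 SD of response in nonfluorescent compounds, cut at about 42% in these data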
VLA-4 inh – inhibition in a human VLA-4 binding assay; P13612; VLA-4 expressing cells, ligand binding flow cytometry; inhibition, % (about 7 µM as worked out from the volumes in the protocol); actives 0.2% (n = 330,000); in the data active = inhibition above about 50%
Target sequence (P13612 whole entry, looked up): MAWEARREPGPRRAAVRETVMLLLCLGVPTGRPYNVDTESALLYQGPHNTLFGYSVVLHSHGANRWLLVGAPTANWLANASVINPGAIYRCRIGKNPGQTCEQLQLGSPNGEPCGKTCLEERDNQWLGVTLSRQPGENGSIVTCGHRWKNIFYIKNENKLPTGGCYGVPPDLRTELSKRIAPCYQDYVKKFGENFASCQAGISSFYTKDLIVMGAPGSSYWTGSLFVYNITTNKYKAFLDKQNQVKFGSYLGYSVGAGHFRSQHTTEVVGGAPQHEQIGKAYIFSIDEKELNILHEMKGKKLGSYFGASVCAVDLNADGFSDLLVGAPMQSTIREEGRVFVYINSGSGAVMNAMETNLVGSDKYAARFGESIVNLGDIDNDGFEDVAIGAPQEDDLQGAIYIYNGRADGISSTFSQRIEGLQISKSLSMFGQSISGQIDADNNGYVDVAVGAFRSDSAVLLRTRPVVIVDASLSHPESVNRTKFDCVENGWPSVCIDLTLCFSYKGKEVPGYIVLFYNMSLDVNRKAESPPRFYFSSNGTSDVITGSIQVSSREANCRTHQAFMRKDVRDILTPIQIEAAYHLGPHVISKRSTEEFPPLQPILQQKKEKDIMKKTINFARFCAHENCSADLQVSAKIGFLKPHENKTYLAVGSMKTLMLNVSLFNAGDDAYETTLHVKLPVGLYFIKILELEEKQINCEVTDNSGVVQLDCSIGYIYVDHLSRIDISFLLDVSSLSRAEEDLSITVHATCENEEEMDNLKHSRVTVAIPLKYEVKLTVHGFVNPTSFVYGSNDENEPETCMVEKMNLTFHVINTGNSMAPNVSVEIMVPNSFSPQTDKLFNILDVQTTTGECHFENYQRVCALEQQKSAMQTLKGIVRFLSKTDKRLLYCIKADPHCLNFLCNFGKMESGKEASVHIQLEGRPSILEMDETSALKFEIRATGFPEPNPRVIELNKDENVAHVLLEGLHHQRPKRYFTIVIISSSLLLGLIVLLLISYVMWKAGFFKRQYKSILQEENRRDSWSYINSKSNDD
A1 inh – inhibitors of the anti-apoptotic protein A1, read as caspase activation; MEF A1-2A-BIM cells, Caspase-Glo 3/7 luminescence, 3 h; percent of clofoctol response, vehicle zero; caspase activation, % (no concentration beside the values); actives 0.066% (n = 330,000);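 active = over half of replicate activation scores above 10%, or exactly half above 10 with the replicate mean above 10; inconclusive = replicate mean below 10 yet half the replicates above 10; inactive = over half of replicates below 10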
GRK2 aptamer HTS – human GRK2 inhibition via aptamer displacement; actives 0.59% (n = 330,000); P25098; bead flow cytometry, FAM-aptamer displacement from GRK2; AID 488847; inhibition of aptamer binding, % at 10 µM;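 active = inhibition of aptamer binding above 40%, roughly 3 SD of noise, on plates passing a quality check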;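 also: median bead fluorescence of bound FAM aptamer so fluorescent compounds give negative values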
NTR1 agonist – agonists of human neurotensin receptor NTR1 | P30989 | NTR1-U2OS beta-arrestin-GFP spot imaging, agonist mode | activation, % at 20 µM | actives 0.17% (n = 330,000) | AID 493036;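 active = activation at or above 40% of the spot to cytoplasm intensity ratio, with at least 20 cells analyzed; inconclusive = wells under 20 cells, flagged as cytotoxic or low count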;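 also: 0% = DMSO without peptide and 100% = 100 nM NTR1 peptide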
GRK2 inh confirm – confirmation of human GRK2 inhibitors displacing RNA aptamer; shares compounds with GRK2 aptamer HTS; bead-bound GRK2, FAM-aptamer displacement, flow cytometry; aptamer displacement, % at 10 µM; actives 4% (n = 2,000); AID 504451;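 active = aptamer displacement above 40%, near three times the noise of non-fluorescent compounds, on plates passing quality checks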;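 also: negative values mostly reflect intrinsic compound fluorescence rather than true enhancement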
Aptamer quench – fluorescent aptamer quenching in GRK2 counter-screen dose response; shares compounds with GRK2 aptamer HTS; Fluorescent RNA aptamer beads, flow cytometry; active compounds read high; fluorescence change (kMESF span), kMESF (test concentration not listed); 110 tested, under 10 active; AID 504521;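 active = compounds whose bead fluorescence drops by more than 37 kMESF across the dose range, marking them as dye quenchers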
Aptamer quench SP – counter-screen for GRK2 aptamer inhibitors: fluorescent aptamer quenchers. shares compounds with GRK2 aptamer HTS. fluorescence response (% of DMSO), % at 10 µM. Carboxyfluorescein RNA aptamer on beads, flow cytometry quenching; active compounds read low. 2,000 tested, under 10 active;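 active = compounds that quench the bead-bound fluorescent RNA probe, cutting fluorescence to under half of the solvent control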;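 also: counterscreen run without GRK2 so only probe quenching by compound is measured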
GRK2 CP2 – human GRK2 inhibition confirmation, cherry pick 2 | shares compounds with GRK2 aptamer HTS | AID 504782 | inhibition of aptamer binding, % at 10 µM | bead-bound GRK2, FAM-aptamer displacement, flow cytometry | 360 tested, under 10 active;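 active = inhibition of aptamer binding above 40%, about triple the noise seen with nonglowing compounds, on plates passing quality control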;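 also: negative values mostly come from compounds that fluoresce themselves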
FAM quench CP2 – aptamer fluorescence quenching in GRK2 counter-screen. AID 588494. 360 tested, under 10 active. carboxyfluorescein RNA aptamer beads, flow cytometry quenching; active compounds read low. shares compounds with GRK2 aptamer HTS. fluorescence response vs DMSO, % at 10 µM;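 active = response vs DMSO under 50%, meaning signal dropped by over half, treated as fluorescence quencher; inconclusive = no clear call, values can overlap the other calls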;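 also: labelled aptamer on streptavidin beads without GRK2 as a quench counter-screen; 100% = bead fluorescence of DMSO wells and lower means quenching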
Active calls of the source: *; ? = inconclusive; . = no result given.

SMILES	B2AR ag	VLA-4 inh	A1 inh	GRK2 aptamer HTS	NTR1 agonist	GRK2 inh confirm	Aptamer quench SP	others
O=C(O)c1cccc(-n2cccc2/C=N/O)c1	-2	-10	0	54*	1	34	99	GRK2 CP2=26;FAM quench CP2=100
Cc1ccc(CC2(O)CC(C)N(C)CC2C)c(C)c1 (stereo unspecified)	2	5	0	56*	2	-1	104
COc1cccc(/C=C2\SC(=S)N(CCCC(=O)N3CCCCC3CCO)C2=O)c1 (stereo unspecified)	0	6	0	3	7	.	.
COc1ccc(-c2cccc(CCC(=O)N3CCN(c4cc(C)ccc4C)CC3)c2)cc1	2	.	.	1	3	.	.
O=C(CCN1C(=O)c2ccccc2C1=O)Nn1cnnc1	-2	7	0	52*	2	2	94
Cc1ccc(C(=O)N(C)Cc2ccc(N3CCOCC3)cc2)cc1S(=O)(=O)NCc1ccccc1	-12	-8	2	0	-1	.	.
COc1cccc(NC(=O)C(C)Sc2nnc(C3CC3)n2C2CC2)c1 (stereo unspecified)	3	-5	.	13	-1	.	.
NC(=O)C1CCN(CC(=O)Nc2ccccc2N2CCOCC2)CC1	1	3	1	2	0	.	.
CC1CCCC(C)N1C(=O)CSc1nc(N)cc(N)n1 (stereo unspecified)	1	10	0	6	0	.	.
O=C(CCC1CCCN(C(=O)CCN2CCCCC2=O)C1)NCc1ccccc1F (stereo unspecified)	-3	26	0	17	0	-5	101
COc1ccc2c(c1)c(=O)oc1cc(OCC(=O)N3CCC(C)CC3)ccc12	2	8	1	47*	-2	1	100
COc1ccc(C2Nc3cccc4cccc(c34)N2)cc1Br	4	0	-1	68*	1	-7	100
CN(CCOc1ccccc1)C(=O)c1ccc(F)c(S(=O)(=O)N2CCOCC2)c1	4	16	0	0	0	.	.
O=C(OCc1nnc(-c2ccccc2)o1)c1ccc(Cl)cc1	-1	3	0	0	.	.	.
CC(=O)C1=C(C)NC(=O)CC1c1ccccc1Cl (stereo unspecified)	4	8	1	48*	1	-6	127
O=C(CCN1C(=O)/C(=C\c2cccc(Br)c2)SC1=S)N1CCOCC1	-1	16	1	0	0	.	.
CC(Oc1ccccc1)C(=O)N1CCN(c2ccc(N3CCOCC3)nn2)CC1 (stereo unspecified)	-4	11	1	2	-1	-1	106
COc1ccc(NC(=O)CCS(=O)(=O)c2cccc3nonc23)c(OC)c1	3	-1	0	1	-2	.	.	GRK2 CP2=-6;FAM quench CP2=100
CC[C@H](C)/C=C/C1=CC2=C(Cl)C(=O)[C@@]3(C)OC(=O)C(C(=O)[C@H](C)[C@@H](C)O)=C3C2=CO1	5	28	0	69*	-1	3	104
O=C(COC(=O)COc1ccccc1[N+](=O)[O-])NCc1ccc2c(c1)OCO2	-3	0	1	43*	0	2	96
CN(Cc1ccccc1)C(=O)c1ccc(NC(=O)Cc2ccc(NC(=O)C3CCCN(C(=O)c4ccccc4)C3)cc2)cc1 (stereo unspecified)	-3	.	.	.	.	.	.
COc1ccc(Nc2oc(-c3ccccc3)nc2C#N)cc1	-5	-3	0	52*	1	0	102
Cc1nc(SCc2ccc(OCCC(C)C)cc2)n[nH]1	-7	17	-2	100*	0	2	95
CS(=O)(=O)N(CC(=O)NCCSCc1cccc(Cl)c1)c1ccc2c(c1)OCO2	2	-3	0	0	1	.	.
Cc1ccc(S(=O)(=O)NCCOC(=O)Nc2sc(=S)n(C)c2C)cc1	-4	0	1	96*	1	-5	102
SMILES	B2AR ag	VLA-4 inh	A1 inh	GRK2 aptamer HTS	NTR1 agonist	GRK2 inh confirm	Aptamer quench SP	others
CCOc1cccc(/C(O)=C2/C(=O)C(=O)N(CCOC)C2c2ccco2)c1 (stereo unspecified)	1	7	2	47*	-1	10	111
COc1cc(OC)cc(C(=O)N[C@H](C(=O)Nc2c(C)n(C)n(-c3ccccc3)c2=O)C(C)C)c1	5	6	0	0	-2	.	.
C[C@H](CO)N1C[C@H](C)[C@@H](CN(C)Cc2ccccc2)Oc2ccc(NC(=O)CCCCCC(=O)Nc3ccccc3N)cc2C1=O	23	2	1	0	0	.	.
Cc1ccc(S(=O)(=O)N2CCOCC2)cc1NC(=O)c1cc([N+](=O)[O-])ccc1N1CCOCC1	3	2	1	0	-1	.	.
CCN(C(=O)c1ccc2c(=O)n3c(nc2c1)CCCCC3)c1ccccc1C	1	-2	4	3	-1	.	.
CCN(CC)Cc1csc(C(N)=O)c1	-4	3	0	14	0	-3	101
CSCC[C@H](NC(=O)OC(C)(C)C)C(=O)NCC1CCC(C(=O)N[C@@H](Cc2ccccc2)C(=O)O)CC1 (stereo partly specified)	-4	6	1	0	0	.	.
O=C(Nc1cc(Cl)ccc1N1CCOCC1)c1ccc(N2CCCCC2)c([N+](=O)[O-])c1	-1	1	0	42*	5	.	.	GRK2 CP2=-11;FAM quench CP2=106
COC(=O)CNc1nc(C2CC2)nc2c1nnn2Cc1ccccc1Cl	-7	2	0	0	2	.	.
Oc1ccc(C[C@H]2CNCCN2CCc2cc(C(F)(F)F)cc(C(F)(F)F)c2)cc1	28	36	-1	44*	18	.	.	GRK2 CP2=15;FAM quench CP2=101
O=C(N/N=C/c1ccc(Cl)cc1)c1ccc2c(c1)OCO2	-7	-6	0	59*	0	-9	120
NNC(=O)c1sc2cc(C(F)(F)F)cnc2c1-c1cccnc1	-8	-58	1	41*	2	2	112
Cc1ccc(-c2noc(CSc3nnc(-c4ccncc4)n3-c3ccc(C)cc3)n2)cc1	-5	4	0	99*	1	-1	95
Fc1cccc(Nc2ncnc3sc4c(c23)CCC4)c1	7	-4	1	94*	5	.	.	GRK2 CP2=-13;FAM quench CP2=101
COc1ccc(CC(=O)N(Cc2ccccc2)C(C)C)cc1	-2	18	0	2	0	.	.
COc1ccc(C(=O)Nc2cccc3c2CCCC3)cc1OC	-6	20	1	1	0	.	.
